Screening data from PubChem.
SKKanGAS inh: inhibitors of SKKanGAS S. pyogenes growth in kanamycin (SK-promoter or general growth effect); AID 1662; inhibition, % at 7.5 µM; 300,000 tested, 1.3% active; BacTiter-Glo, 6 h;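 active means mean replicate score, as percent of positive control median, at least 50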;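 further: strain carries kanamycin resistance gene driven by streptokinase promoter and grows in 40 µg/ml kanamycin; loss of luminescence reflects streptokinase promoter inhibition or plain growth inhibition; 0% = median of DMSO wells and 100% = positive control at its reference dose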
tim10-1 inh: growth inhibitors of tim10-1 mutant yeast; S. cerevisiae tim10-1 ts strain growth, BacTiter-Glo, 24 h; inhibition, % at 20 µM; 330,000 tested, 2.2% active; AID 463190;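 active means inhibition of at least 40%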;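 further: mutant grown at 25 °C; 0% = DMSO wells with yeast and 100% = wells holding no yeast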
PfHsp90 yeast 2: inhibits growth of yeast expressing Plasmodium falciparum Hsp90 | S. cerevisiae expressing PfHsp90, BacTiter-Glo ATP, 48 h; yeast lacking PDR1 and PDR3 efflux regulators | 310,000 tested, 0.32% active | inhibition, % at 9.4 µM | AID 504621;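 active means every replicate shows inhibition above about 80%, whatever the replicate mean, limit read from the data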;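 further: 0% = DMSO neutral controls and 100% = 20 µM radicicol positive controls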
V-ATPase pH: yeast V-ATPase proton transport regulation by pHLuorin. S. cerevisiae, pHLuorin cytosolic pH fluorescence. response, % at 10 µM. 350,000 tested, 0.37% active. AID 504577; in the data active means response mostly above about 7.3%, no sharp cut-off; inactive means mostly below about 5.4%; further: actives read high
TIM10 inh: growth inhibitors of TIM10 yeast strain; S. cerevisiae TIM10 strain growth, BacTiter-Glo luminescence, 24 h; inhibition, % at 10 µM; 330,000 tested, 1.4% active; AID 463195;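 active means inhibition of 40% or more at the single tested concentration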;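 further: wild-type TIM10 isogenic control strain grown at permissive 25 °C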
tim23-1 inh: tim23-1 yeast growth inhibition | S. cerevisiae tim23-1 growth, BacTiter-Glo luminescence, 24 h | inhibition, % at 20 µM | 330,000 tested, 1.3% active | AID 463212;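 active means growth inhibition of the mutant yeast at or above 50%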;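 further: temperature-sensitive mutant grown at 25 °C; plate controls were DMSO-treated mutant yeast for no effect and medium wells lacking yeast for full effect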
An asterisk follows results filed as active. This is a sample that favours compounds with a hit; in the whole collection about 4.6% have one here.

How did O=S(=O)(NC1CCN(Cc2ccccc2)CC1)c1cccc(S(=O)(=O)N2CCOCC2)c1 do in these assays?
SKKanGAS inh: 1.6; tim10-1 inh: 0.9; PfHsp90 yeast 2: 19.7; V-ATPase pH: 15.2*; TIM10 inh: 6.9; tim23-1 inh: 31.2

How did CCOc1ccc(C2C(C(=O)c3ccc(C)o3)=C(O)C(=O)N2c2cc(C)on2)cc1OC (stereo not drawn) do in these assays?
SKKanGAS inh: 4.4; tim10-1 inh: 4.2; PfHsp90 yeast 2: 13.9; V-ATPase pH: 0.9; TIM10 inh: 4.5; tim23-1 inh: 9.8

How did CCCCCCC(O)(c1ccc(OC)cc1)C(CN1CCOCC1)c1ccccc1 (stereo not drawn) do in these assays?
SKKanGAS inh: 5.9; tim10-1 inh: 35.7; PfHsp90 yeast 2: 5.6; V-ATPase pH: 2.4; TIM10 inh: 14.5; tim23-1 inh: 45.8

How did N#CC(C#N)=C1C=C2C=C(N3CCCCCC3)CCC2CC1 (stereo not drawn) do in these assays?
SKKanGAS inh: -6.0; PfHsp90 yeast 2: -19.1; V-ATPase pH: 233.6*

What do the screens show for `OCC(O)C(O)CC1SCCS1` (stereo not drawn)?
PfHsp90 yeast 2: 47.8; V-ATPase pH: 13.1*

How did O=[N+]([O-])c1ccc(NCc2ccccc2N2CCC(CO)CC2)nc1 do in these assays?
SKKanGAS inh: -5.8; tim10-1 inh: 22.4; PfHsp90 yeast 2: 6.7; V-ATPase pH: 0.0; TIM10 inh: 24.3; tim23-1 inh: 26.3

How did CC(C)(C)c1oc(C(=O)O)cc1CN1CCOCC1 do in these assays?
SKKanGAS inh: -5.4; tim10-1 inh: 2.4; PfHsp90 yeast 2: -12.2; V-ATPase pH: -0.2; TIM10 inh: 3.8; tim23-1 inh: 19.8

What do the screens show for `C#CCOCCOCCOCCNc1nc(N2CCN(C(=O)[C@H](CCC(=O)O)n3cc([C@@H](N)[C@H](C)CC)nn3)CC2)nc(N2CCN(C(=O)[C@H](CCCCN)n3cc([C@@H](N)CC(N)=O)nn3)CC2)n1`?
tim10-1 inh: 13.5; PfHsp90 yeast 2: 7.5; V-ATPase pH: -1.0; TIM10 inh: -0.6; tim23-1 inh: 12.3

What do the screens show for `CC(C)(C)OC(=O)C[C@H]1C/C=C\C[C@H](CC(=O)NCCO)C(=O)N[C@@H](c2ccccc2)COC1=O`?
tim10-1 inh: -13.5; PfHsp90 yeast 2: 4.9; V-ATPase pH: 2.6; TIM10 inh: -1.1; tim23-1 inh: -2.6

Results for COCCn1c(N)c(C(=O)Nc2sc3c(c2C(=O)OC)CCCC3)c2nc3ccccc3nc21 ?
SKKanGAS inh: 57.7*; tim10-1 inh: 11.0; PfHsp90 yeast 2: -16.5; V-ATPase pH: -0.6; TIM10 inh: 13.1; tim23-1 inh: 17.6

Results for CCN1CCN(C2=CC3=CC(=C(C#N)C#N)CCC3CC2)CC1 (stereo not drawn) ?
PfHsp90 yeast 2: 2.7; V-ATPase pH: 28.4*

How did COc1ccc(-c2ccc([C@H]3[C@@H]4C=CCC[C@@]4(C)C(=O)N3Cc3ccccc3)c(F)c2)cc1 do in these assays?
SKKanGAS inh: 58.3*; tim10-1 inh: 18.2; PfHsp90 yeast 2: -4.9; V-ATPase pH: -2.8; TIM10 inh: 6.4; tim23-1 inh: 1.0

Results for O=C(O)CCc1cc(I)c(Oc2ccc(O)c(I)c2)c(I)c1 ?
SKKanGAS inh: 96.5*

What do the screens show for `CCN1C/C(=C\c2cccc([N+](=O)[O-])c2)C(=O)/C(=C/c2cccc([N+](=O)[O-])c2)C1`?
PfHsp90 yeast 2: 95.1*; V-ATPase pH: 6.6

What do the screens show for `Cc1cccc(C)c1NC(=O)CNC(=O)c1ccccc1`?
SKKanGAS inh: -0.5; tim10-1 inh: 9.9; PfHsp90 yeast 2: -3.8; V-ATPase pH: -3.5; TIM10 inh: 4.1; tim23-1 inh: -1.9

What do the screens show for `CCOC(=O)C1=NN(C(=O)c2ccco2)C2(CC2)C1`?
SKKanGAS inh: -5.0; tim10-1 inh: 10.6; PfHsp90 yeast 2: -29.5; V-ATPase pH: 4.1; TIM10 inh: 10.7; tim23-1 inh: 12.2

What do the screens show for `Cc1ccc(OCC(=O)NNC(=S)NC(=O)C2CC2)c(C)c1`?
tim10-1 inh: 20.5; PfHsp90 yeast 2: 104.4*; V-ATPase pH: -0.8; TIM10 inh: -5.6; tim23-1 inh: 20.8

What do the screens show for `Cc1cccc(NC(=S)NCC23C=CC(O2)C2C(=O)N(c4ccc(Cl)cc4)C(=O)C23)c1` (stereo not drawn)?
SKKanGAS inh: 6.1; tim10-1 inh: 30.9; PfHsp90 yeast 2: 106.7*; V-ATPase pH: -3.1; TIM10 inh: 30.6; tim23-1 inh: 25.9

Results for CC1=C([N+](=O)[O-])C(c2ccccc2Cl)NC(=O)N1C (stereo not drawn) ?
SKKanGAS inh: -2.6; tim10-1 inh: 14.9; PfHsp90 yeast 2: 2.4; V-ATPase pH: 0.7; TIM10 inh: -3.7; tim23-1 inh: 17.1

Results for Oc1ccccc1C1CC(c2cccs2)=NC(c2cccc(Br)c2)N1 (stereo not drawn) ?
SKKanGAS inh: 12.3; tim10-1 inh: 14.4; V-ATPase pH: 4.2; TIM10 inh: 23.6; tim23-1 inh: 35.4

What do the screens show for `O=C1c2ccccc2CCCC12N=NCC2c1cccc2ccccc12` (stereo not drawn)?
SKKanGAS inh: 49.8*; tim10-1 inh: 19.3; PfHsp90 yeast 2: 5.2; V-ATPase pH: -0.1; TIM10 inh: -20.3; tim23-1 inh: -0.3

Results for CN(C)c1ccc(C2C=C(c3ccc(Cl)cc3OC(F)F)Nc3ncnn32)cc1 (stereo not drawn) ?
SKKanGAS inh: 87.5*; tim10-1 inh: 31.0; PfHsp90 yeast 2: -4.3; V-ATPase pH: 4.2; TIM10 inh: 25.7; tim23-1 inh: 40.3

Results for O=C(COc1ccccc1C(=O)O)Nc1ccc(SC(F)F)cc1 ?
SKKanGAS inh: 13.0; tim10-1 inh: 6.8; PfHsp90 yeast 2: -15.2; V-ATPase pH: 2.6; TIM10 inh: 0.8; tim23-1 inh: 6.6

How did Cc1cccn2cc(-c3ccc(S(=O)(=O)N4CCOCC4)cc3)nc12 do in these assays?
SKKanGAS inh: -1.7; tim10-1 inh: 33.6; PfHsp90 yeast 2: -2.4; V-ATPase pH: 0.9; TIM10 inh: 36.7; tim23-1 inh: 19.8

What do the screens show for `O=C(NCCc1ccccc1)[C@@H]1CC=C[C@@H]2CCN(C3CCCCC3)C(=O)[C@@H]21`?
SKKanGAS inh: 2.2; tim10-1 inh: 17.8; V-ATPase pH: 1.8; TIM10 inh: 29.4; tim23-1 inh: 25.6

Results for Cc1ccc(N(C)S(=O)(=O)c2ccc3c(c2)CC(C)N3C(=O)C2CC2)cc1 (stereo not drawn) ?
SKKanGAS inh: 101.9*; tim10-1 inh: 32.2; PfHsp90 yeast 2: -20.9; V-ATPase pH: 1.8; TIM10 inh: 17.0; tim23-1 inh: 40.8

What do the screens show for `COC(=O)c1ccc(Oc2nc3ccccc3n3c(C)nnc23)cc1`?
SKKanGAS inh: 52.9*; tim10-1 inh: 3.4; PfHsp90 yeast 2: 17.2; V-ATPase pH: 0.7; TIM10 inh: 4.2; tim23-1 inh: 21.7

What do the screens show for `CCN1CCN(Cc2ccc(NC(=O)c3cc(NC(=O)C(=O)c4c[nH]c5ccccc45)cc(OC)c3)cc2C(F)(F)F)CC1`?
SKKanGAS inh: 98.8*; tim10-1 inh: 2.5; PfHsp90 yeast 2: -9.9; V-ATPase pH: 2.3; TIM10 inh: 7.0; tim23-1 inh: 3.9
